This is an account of results in PubChem BioAssay AID588727 (Southern Research Specialized Biocontainment Screening …, 2011).

About 450 (0.13%) of roughly 350,000 compounds were called active. The rule behind the calls is not given here. These entries were drawn from the full list. Results with a measured potency or affinity are listed apart.

The inhibition is the relative decrease from the control value, in per cent.

The nature of this assay: inhibitors of VEEV TC-83 cytopathic effect, confirmation, Vero cells (AID 588727). The following applies: VEEV TC-83 cytopathic effect inhibition, at 20 µM.
The mark [1] stands for this setting: stronger effect = higher value unless noted.

With `O=C(Nc1cccc2ccccc12)N(c1ccccc1)c1ccccc1`, under setting [1], the inhibition entry was “inactive”.
Same read-out and setting: then `Cc1ccnc(NS(=O)(=O)c2ccc(NC(=O)c3ccc(C)o3)cc2)n1`, with 0.84% (inactive); and `Cc1sc2nc(CN(Cc3cccs3)C(=O)NC3CCCCC3)[nH]c(=O)c2c1C`, with 6.2% (inactive).
As to `CC[C@@H](C)[C@H](CNC)NC[C@@H](Cc1cccc2ccccc12)NCCc1cccc(C(F)(F)F)c1`, under setting [1], the inhibition is 0% [measured here: 10K pilot screen inhibition, stronger effect = higher value] and the compound was classed as inactive.
For `CNC[C@H](Cc1ccccc1)NC[C@@H](Cc1cccc2ccccc12)NCCc1ccc(C)cc1`, the inhibition result under setting [1] was “inactive”.
Consider `COc1ccc(/C=N\NC(=O)c2ccccc2OC)cc1COc1ccccc1C`, for which, under setting [1], the inhibition is 10.1% (inactive).
Same read-out and setting: the figure for `Cc1ccc(-c2nc(SC(C)C(=O)c3c(N)n(C)c(=O)n(C)c3=O)n[nH]2)cc1` (configuration not stated) is 10.2% (inactive).
On to `CCC(=O)N1c2ccc(S(=O)(=O)CCC(=O)NCc3cccs3)cc2CC1C` (configuration not stated), for which the inhibition under setting [1] was 1.31% (inactive).
In the case of `O=C(NCC(Cl)c1ccc2ccccc2c1)c1c(F)cccc1F` (configuration not stated), the inhibition result under setting [1] is “inactive”.
Consider `Cc1cc(-c2nnc(SCC(=O)Nc3ccccc3C(F)(F)F)n2N)n[nH]1`, for which the inhibition under setting [1] is 1.16% (inactive).
For `COc1cc(CNCCSc2nnnn2C)cc(Br)c1OCc1ccccc1F`, the inhibition result under setting [1] is “inactive”.
For the compound `COc1ccc(C(=O)/C=C/c2ccc(OC)c(Cn3nnc4ccccc43)c2)cc1`, under setting [1], the inhibition was 30.9% (inactive).
`COc1ccc(/C=C/C(=O)c2ccccc2O)cc1CN1CCOCC1`: under setting [1], the inhibition was 6.83% (inactive).
Same read-out and setting: the figure for `COc1ccc(/C=C/C(=O)c2ccc3ccccc3c2O)cc1CN1CCOCC1` is 2% (inactive).
Same read-out and setting: then `COc1ccc(/C=C/C(=O)C23CC4CC(CC(C4)C2)C3)cc1CN1CCOCC1`, with 6.32% (inactive); and `CCC1(C)NC(=O)N(CC(=O)NCC(=O)Nc2c(C)cc(C)cc2C)C1=O` (configuration not stated), with “inactive”.
Take `O=C(CSc1ncnc2c1cnn2-c1ccccc1)NC1CCCC1`: the inhibition under setting [1] is 4.66% (inactive).
Same read-out and setting: then `Cc1nn(-c2ccccn2)c2nc(-c3cccs3)cc(C(=O)NCc3ccco3)c12`, with 8.96% (inactive); and `CCC(=O)N1CCc2cc(S(=O)(=O)N3CCN(c4ccccc4)CC3)ccc21`, with 0.73% (inactive).
On the same count and under the same terms, the figure for `CC(C)[C@H](NS(=O)(=O)c1ccccc1)C(=O)OCC(=O)Nc1cccc(S(N)(=O)=O)c1` is 3.51% (inactive).
On the same count and under the same terms, then `CS(=O)(=O)N1CCN(c2ccc([N+](=O)[O-])c(NCCN3CCOCC3)c2)CC1`, with 0.31% (inactive).
Turning to `CC(C)c1ccc(Nc2ncccc2C(=O)O)cc1`, the inhibition under setting [1] is 7.46% (inactive).
On the same count and under the same terms, the entry for `COc1ccc(Nc2ncccc2C(=O)O)cc1` is “inactive”; for `CC[C@@]1(C(=O)OC)N[C@H](CN(C)C(=O)Nc2ccc(OC)cc2)[C@@H]2C(=O)N(C)C(=O)[C@@H]21` it is “inactive”.
Consider `COc1ccc(C(=O)CCC(=O)Nc2cccnc2)cc1`, for which, under setting [1], the inhibition is 1.27% (inactive).
The same measure, in the same setting: then `COc1ccc(Nc2c(-c3ccc(C)cc3)nc3cnccn23)cc1`, with 2.6% (inactive); and `CCOC(=O)C1CCCN(c2nnnn2-c2ccccc2)C1` (configuration not stated), with 0.53% (inactive).
`O=C(CSc1nnc(-c2ccco2)o1)Nc1cccc([N+](=O)[O-])c1`: the inhibition under setting [1] is 1.81% (inactive).
Still for that read-out and setting: then `O=C(Oc1ccc2ccccc2c1Cl)N1CCCC1`, with 35.1% (inactive); and `O=C(Oc1ccc2ccccc2c1Cl)N1CCCCCC1`, with 2.11% (inactive).
With `CN1CCN(C(=O)CCc2nc3ccccc3c(=O)[nH]2)CC1`, the inhibition under setting [1] is 5.24% (inactive).
Take `CN(C)C(CNC(=O)CN1C(=O)NC2(CCCC2)C1=O)c1ccccc1` (configuration not stated): the inhibition under setting [1] is 1.45% (inactive).
Regarding `CCOc1ccc(/C=N/NC(=O)c2ccc(O)cc2)cc1CN1CC2CC(C1)c1cccc(=O)n1C2` (configuration not stated), the inhibition under setting [1] was 1.76% (inactive).
For `CCc1c(C)sc(NC(=O)C2CCCCC2C(=O)O)c1C(N)=O` (configuration not stated), the inhibition result under setting [1] was “inactive”.
On to `CCc1c(C)sc(NC(=O)c2cccs2)c1C(N)=O`, for which the inhibition under setting [1] was 0.91% (inactive).
On to `O=C(O)CSc1nnc(Cc2ccccc2)n1-c1ccccc1`, for which the inhibition (stronger effect = higher value) was 4.71% (inactive) and the inhibition (measured here: 10K pilot screen inhibition, stronger effect = higher value) worked out at 0.6%.
Turning to `COc1ccc(Cl)cc1NC(=O)C(C)N(C)Cc1cccc(Cl)c1Cl` (configuration not stated), the inhibition under setting [1] was 0.94% (inactive).
Same read-out and setting: the figure for `COc1ccc(C2/C(=C(\O)c3cc(C)ccc3C)C(=O)C(=O)N2CCN(C)C)cc1OC` (configuration not stated) is 0.58% (inactive).
Same read-out and setting: the figure for `O=C(O)CCC(=O)N1CCCC1` is 0.36% (inactive); for `Nc1ccn([C@H]2CS[C@@H](CO)O2)c(=O)n1` it is 1.18% (inactive).
`CC(Sc1ncnc2sc(-c3ccccc3)cc12)C(=O)NCC1CCCO1` (configuration not stated): under setting [1], the inhibition is 12.6% (inactive).
Turning to `CCc1cccc2c(SC(C)C(=O)NCC3CCCO3)nc(-c3ccccc3)nc12` (configuration not stated), the inhibition under setting [1] was 0.17% (inactive).
Still for that read-out and setting: the figure for `Cc1cccc(NC(=O)NNC(=O)c2sccc2-n2cccc2)c1` is 2.59% (inactive); for `O=C(/C=C/c1c(F)cccc1Cl)Nc1ncccn1` it is 7.45% (inactive).
Still for that read-out and setting: the figure for `O=C(/C=C/c1ccccc1Cl)c1ccc(O)cc1` is 12.4% (inactive).
With `CCCCn1c(N)c(N(Cc2ccccc2OC)C(=O)CCSC)c(=O)[nH]c1=O`, the inhibition under setting [1] is 2% (inactive).
Same read-out and setting: then `Cc1nn(C)cc1/C=N/NC(=S)Nc1ccc(Cl)cc1Cl`, with 1.88% (inactive).
Same read-out and setting: the figure for `Clc1cccc(-c2noc3ncnc(Nc4ccc5c(c4)OCO5)c23)c1` is 1.3% (inactive); for `O=C(Nc1ccc(N2CCCC2)c(Cl)c1)c1cccnc1` it is 9.45% (inactive).
The same measure, in the same setting: then `O=C(Nc1ccc(N2CCOCC2)c(Cl)c1)c1cccnc1`, with 1.94% (inactive).
`O=C(Nc1ccc(Cl)cc1)c1nc[nH]c1C(=O)NCCN(CCNC(=O)c1[nH]cnc1C(=O)Nc1ccc(Cl)cc1)CCNC(=O)c1[nH]cnc1C(=O)Nc1ccc(Cl)cc1`: the inhibition under setting [1] is 0.19% (inactive).
As for `CCCN1C(=O)c2ccccc2NC1c1cc(OC)c(OC)c(OC)c1` (configuration not stated), the inhibition entry under setting [1] is “inactive”.
The same measure, in the same setting: the entry for `CCCN1C(=O)c2ccccc2NC1c1ccc(OC)cc1OC` (configuration not stated) is “inactive”; for `CCOC(=O)c1c(-c2ccccc2)oc2cc(CN(C)C)c(O)c(CN(C)C)c12` it is 2.26% (inactive); for `CC1(C)Cc2[nH]c3ccccc3c2C(C)(C)N1` it is 0.1% (inactive).
Turning to `Cc1cccn2cc(COc3cccc([N+](=O)[O-])c3)nc12`, under setting [1], the inhibition is 2.58% (inactive).
With `Cc1cccn2cc(-c3ccccc3)nc12`, the inhibition under setting [1] was 5.4% (inactive).
The same measure, in the same setting: then `Cc1ccc(S(=O)(=O)Oc2ccc(N3C(=O)C4C5CCC(C5)C4C3=O)cc2)cc1` (configuration not stated), with 2.05% (inactive); and `Cc1ccc2[nH]c3c(=O)n(CC(=O)Nc4ccccc4N4CCN(C)CC4)ncc3c2c1`, with 0.06% (inactive).
Still for that read-out and setting: then `Cc1ccc2oc(=O)c3cnn(CC(=O)N4CCN(c5ccccc5)CC4)c3c2c1`, with 10.3% (inactive).
